# Experimental data reported in ChEMBL document CHEMBL5598561, “ASAP - In vitro binding kinetics” (2024).
# Target: Nonstructural protein 3 (Zika virus) (UniProt A0A024AXB9)
# Details: PRVABC59, Concentration 10.0 uM
# Chain of Nonstructural protein 3 (Zika virus) (A0A024AXB9 as listed by the source): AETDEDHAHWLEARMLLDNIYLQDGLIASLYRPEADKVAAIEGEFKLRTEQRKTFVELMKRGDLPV
smiles,measurement,setting,value
O=C(Nc1cnc2c(c1)CNCC2)c1cc(Cl)cc2[nH]ncc12,pKD,"Immobilization level 10000.0 pg/mm2, Rmax 20.0 pg/mm2, ka 1026935.718 M-1s-1, kd 0.802 1/s",6.11
same,pKD,"Immobilization level 12000.0 pg/mm2, Rmax 35.0 pg/mm2, ka 607851.885 M-1s-1, kd 0.465 1/s",6.12
same,pKD,"Immobilization level 13000.0 pg/mm2, Rmax 25.0 pg/mm2, ka 909514.232 M-1s-1, kd 0.608 1/s",6.17
Clc1cc(CNc2ccc3c(c2)CNC3)c2cn[nH]c2c1,pKD,"Immobilization level 10000.0 pg/mm2, Rmax 2.0 pg/mm2, ka 219034.03 M-1s-1, kd 0.842 1/s",5.42
same,pKD,"Immobilization level 12000.0 pg/mm2, Rmax 10.0 pg/mm2, ka 126196.485 M-1s-1, kd 1.272 1/s",5
same,pKD,"Immobilization level 13000.0 pg/mm2, ka 206129.831 M-1s-1, kd 1.048 1/s",5.29
Cn1nc(C(=O)Nc2ccc3c(c2)CNC3)c2cc(Br)ccc21,pKD,"Immobilization level 3900.0 pg/mm2, Rmax 7.0 pg/mm2, ka 186374.339 M-1s-1, kd 1.611 1/s",5.06
same,pKD,"Immobilization level 4900.0 pg/mm2, Rmax 17.0 pg/mm2, ka 132352.529 M-1s-1, kd 1.379 1/s",4.98
same,pKD,"Immobilization level 5500.0 pg/mm2, Rmax 22.0 pg/mm2, ka 128273.344 M-1s-1, kd 1.393 1/s",4.96
O=C(Nc1ccc2c(c1)CNC2)c1cc(Br)cc2[nH]c(-c3ccccc3)nc12,pKD,"Immobilization level 10000.0 pg/mm2, Rmax 3.0 pg/mm2, ka 184994.652 M-1s-1, kd 0.296 1/s",5.79
same,pKD,"Immobilization level 12000.0 pg/mm2, Rmax 13.0 pg/mm2, ka 22744.722 M-1s-1, kd 0.309 1/s",4.87
same,pKD,"Immobilization level 13000.0 pg/mm2, ka 103523.991 M-1s-1, kd 0.302 1/s",5.54
CC(C)(C)c1ccc(Cl)cc1C(=O)Nc1ccc2c(c1)CNC2,pKD,"Immobilization level 10000.0 pg/mm2, Rmax 29.0 pg/mm2, ka 451041.562 M-1s-1, kd 5.162 1/s",4.94
same,pKD,"Immobilization level 12000.0 pg/mm2, Rmax 32.0 pg/mm2, ka 233803.873 M-1s-1, kd 2.593 1/s",4.96
same,pKD,"Immobilization level 13000.0 pg/mm2, Rmax 24.0 pg/mm2, ka 278548.314 M-1s-1, kd 2.759 1/s",5
Cn1ncc2c(C(=O)Nc3ccc4c(c3)CNC4)cc(Br)cc21,pKD,"Immobilization level 10000.0 pg/mm2, Rmax 23.0 pg/mm2, ka 300646.199 M-1s-1, kd 0.327 1/s",5.96
same,pKD,"Immobilization level 12000.0 pg/mm2, Rmax 66.0 pg/mm2, ka 115064.14 M-1s-1, kd 0.186 1/s",5.79
same,pKD,"Immobilization level 13000.0 pg/mm2, Rmax 35.0 pg/mm2, ka 218446.798 M-1s-1, kd 0.273 1/s",5.9
O=C(Nc1ccc(C2CCNCC2)cc1)c1cc(Cl)cc2[nH]ncc12,pKD,"Immobilization level 10000.0 pg/mm2, Rmax 4.0 pg/mm2, ka 163257.858 M-1s-1, kd 0.446 1/s",5.56
same,pKD,"Immobilization level 12000.0 pg/mm2, ka 318291.503 M-1s-1, kd 0.429 1/s",5.87
same,pKD,"Immobilization level 13000.0 pg/mm2, ka 203161.324 M-1s-1, kd 0.494 1/s",5.61
CCCN1C(=O)[C@](C#N)(Nc2ccc3c(c2)CNC3)c2ccccc21,pKD,"Immobilization level 3900.0 pg/mm2, Rmax 21.0 pg/mm2, ka 159960.868 M-1s-1, kd 3.775 1/s",4.63
same,pKD,"Immobilization level 5500.0 pg/mm2, Rmax 21.0 pg/mm2, ka 193790.134 M-1s-1, kd 2.393 1/s",4.91
same,pKD,"Immobilization level 12000.0 pg/mm2, Rmax 14.0 pg/mm2, ka 179346.718 M-1s-1, kd 2.44 1/s",4.87
NCCCCc1ccc(NC(=O)c2cc(Cl)cc3[nH]ncc23)cc1,pKD,"Immobilization level 10000.0 pg/mm2, Rmax 4.0 pg/mm2, ka 200640.001 M-1s-1, kd 1.917 1/s",5.02
same,pKD,"Immobilization level 12000.0 pg/mm2, Rmax 9.0 pg/mm2, ka 275409.297 M-1s-1, kd 4.372 1/s",4.8
same,pKD,"Immobilization level 13000.0 pg/mm2, Rmax 11.0 pg/mm2, ka 186293.866 M-1s-1, kd 4.24 1/s",4.64
Cn1ncc2c(C(=O)Nc3ccc4c(c3)CNC4)cc(C3CC3)nc21,pKD,"Immobilization level 10000.0 pg/mm2, Rmax 33.0 pg/mm2, ka 244724.506 M-1s-1, kd 7.844 1/s",4.49
same,pKD,"Immobilization level 12000.0 pg/mm2, Rmax 31.0 pg/mm2, ka 442165.646 M-1s-1, kd 5.14 1/s",4.93
same,pKD,"Immobilization level 13000.0 pg/mm2, Rmax 33.0 pg/mm2, ka 379334.104 M-1s-1, kd 6.596 1/s",4.76
Cn1cc(CNC(=O)[C@H](Nc2ccc3c(c2)CNC3)c2cc(Cl)cc(C3CC3)c2)cn1,pKD,"Immobilization level 10000.0 pg/mm2, Rmax 44.0 pg/mm2, ka 376767.851 M-1s-1, kd 0.158 1/s",6.38
same,pKD,"Immobilization level 12000.0 pg/mm2, Rmax 64.0 pg/mm2, ka 164221.498 M-1s-1, kd 0.09 1/s",6.26
same,pKD,"Immobilization level 13000.0 pg/mm2, Rmax 64.0 pg/mm2, ka 253337.321 M-1s-1, kd 0.133 1/s",6.28
O=C(Nc1ccc2c(c1)CNCCO2)c1cc(Cl)cc2[nH]ncc12,pKD,"Immobilization level 10000.0 pg/mm2, Rmax 42.0 pg/mm2, ka 416936.25 M-1s-1, kd 0.968 1/s",5.63
same,pKD,"Immobilization level 12000.0 pg/mm2, Rmax 47.0 pg/mm2, ka 414358.163 M-1s-1, kd 0.643 1/s",5.81
same,pKD,"Immobilization level 13000.0 pg/mm2, Rmax 56.0 pg/mm2, ka 373791.933 M-1s-1, kd 0.809 1/s",5.67
CCc1ncc(Cl)cc1C(=O)Nc1ccc2c(c1)CNC2,pKD,"Immobilization level 10000.0 pg/mm2, Rmax 18.0 pg/mm2, ka 231152.44 M-1s-1, kd 2.909 1/s",4.9
same,pKD,"Immobilization level 12000.0 pg/mm2, Rmax 36.0 pg/mm2, ka 247716.147 M-1s-1, kd 2.057 1/s",5.08
same,pKD,"Immobilization level 13000.0 pg/mm2, Rmax 25.0 pg/mm2, ka 245446.465 M-1s-1, kd 2.231 1/s",5.04
C[C@H]1Oc2c(cccc2C(=O)Nc2ccc3c(c2)CNC3)NC1=O,pKD,"Immobilization level 10000.0 pg/mm2, Rmax 20.0 pg/mm2, ka 247912.445 M-1s-1, kd 2.654 1/s",4.97
same,pKD,"Immobilization level 12000.0 pg/mm2, Rmax 35.0 pg/mm2, ka 236689.654 M-1s-1, kd 1.809 1/s",5.12
same,pKD,"Immobilization level 13000.0 pg/mm2, Rmax 26.0 pg/mm2, ka 250555.254 M-1s-1, kd 1.96 1/s",5.11
O=C(NC[C@H]1CCCO1)[C@H](Nc1ccc2c(c1)CNC2)c1cc(Cl)cc(C2CC2)c1,pKD,"Immobilization level 10000.0 pg/mm2, Rmax 42.0 pg/mm2, ka 577169.922 M-1s-1, kd 0.179 1/s",6.51
same,pKD,"Immobilization level 12000.0 pg/mm2, Rmax 59.0 pg/mm2, ka 295597.466 M-1s-1, kd 0.112 1/s",6.42
same,pKD,"Immobilization level 13000.0 pg/mm2, Rmax 62.0 pg/mm2, ka 409256.138 M-1s-1, kd 0.153 1/s",6.43
Cc1cc(C(=O)Nc2ccc3c(c2)CNC3)c2cn[nH]c2c1,pKD,"Immobilization level 10000.0 pg/mm2, Rmax 20.0 pg/mm2, ka 694418.255 M-1s-1, kd 0.431 1/s",6.21
same,pKD,"Immobilization level 12000.0 pg/mm2, Rmax 39.0 pg/mm2, ka 340621.404 M-1s-1, kd 0.261 1/s",6.12
same,pKD,"Immobilization level 13000.0 pg/mm2, Rmax 29.0 pg/mm2, ka 572465.277 M-1s-1, kd 0.338 1/s",6.23
O=C(Nc1ccc2c(c1)CNC2)c1cc(Cl)nc2[nH]ncc12,pKD,"Immobilization level 10000.0 pg/mm2, Rmax 24.0 pg/mm2, ka 257771.158 M-1s-1, kd 2.862 1/s",4.96
same,pKD,"Immobilization level 12000.0 pg/mm2, Rmax 48.0 pg/mm2, ka 216828.153 M-1s-1, kd 2.008 1/s",5.03
same,pKD,"Immobilization level 13000.0 pg/mm2, Rmax 31.0 pg/mm2, ka 263772.69 M-1s-1, kd 2.044 1/s",5.11
N#Cc1cc(Cl)cc(C(=O)Nc2ccc3c(c2)CNC3)c1,pKD,"Immobilization level 10000.0 pg/mm2, Rmax 13.0 pg/mm2, ka 937740.865 M-1s-1, kd 1.0 1/s",5.97
same,pKD,"Immobilization level 12000.0 pg/mm2, Rmax 30.0 pg/mm2, ka 568340.521 M-1s-1, kd 0.543 1/s",6.02
same,pKD,"Immobilization level 13000.0 pg/mm2, Rmax 21.0 pg/mm2, ka 849954.362 M-1s-1, kd 0.772 1/s",6.04
O=C(NCC(F)F)[C@H](Nc1ccc2c(c1)CNC2)c1cc(Cl)cc(C2CC2)c1,pKD,"Immobilization level 10000.0 pg/mm2, Rmax 47.0 pg/mm2, ka 474542.901 M-1s-1, kd 0.05 1/s",6.97
same,pKD,"Immobilization level 12000.0 pg/mm2, Rmax 82.0 pg/mm2, ka 199001.376 M-1s-1, kd 0.068 1/s",6.46
same,pKD,"Immobilization level 13000.0 pg/mm2, Rmax 74.0 pg/mm2, ka 337297.719 M-1s-1, kd 0.055 1/s",6.78
O=C(Nc1ccc2c(c1)CNC2)c1cc(Cl)ccc1-n1ccnc1,pKD,"Immobilization level 10000.0 pg/mm2, Rmax 38.0 pg/mm2, ka 298408.653 M-1s-1, kd 1.639 1/s",5.26
same,pKD,"Immobilization level 12000.0 pg/mm2, Rmax 63.0 pg/mm2, ka 203693.474 M-1s-1, kd 1.266 1/s",5.21
same,pKD,"Immobilization level 13000.0 pg/mm2, Rmax 40.0 pg/mm2, ka 299200.161 M-1s-1, kd 1.542 1/s",5.29
N#CCCNC(=O)[C@H](Nc1ccc2c(c1)CNC2)c1cc(Cl)cc(C2CC2)c1,pKD,"Immobilization level 10000.0 pg/mm2, Rmax 28.0 pg/mm2, ka 442303.592 M-1s-1, kd 0.092 1/s",6.68
same,pKD,"Immobilization level 12000.0 pg/mm2, Rmax 54.0 pg/mm2, ka 245042.447 M-1s-1, kd 0.064 1/s",6.58
same,pKD,"Immobilization level 13000.0 pg/mm2, Rmax 39.0 pg/mm2, ka 364691.558 M-1s-1, kd 0.079 1/s",6.67
O=C(NCC1CCOCC1)[C@H](Nc1ccc2c(c1)CNC2)c1cc(Cl)cc2[nH]ncc12,pKD,"Immobilization level 10000.0 pg/mm2, Rmax 24.0 pg/mm2, ka 732529.674 M-1s-1, kd 0.501 1/s",6.17
same,pKD,"Immobilization level 12000.0 pg/mm2, Rmax 44.0 pg/mm2, ka 461664.392 M-1s-1, kd 0.336 1/s",6.14
same,pKD,"Immobilization level 13000.0 pg/mm2, Rmax 32.0 pg/mm2, ka 718906.653 M-1s-1, kd 0.399 1/s",6.25
O=C(Nc1ccc2c(c1)OCCNC2)c1cc(Cl)cc2[nH]ncc12,pKD,"Immobilization level 10000.0 pg/mm2, Rmax 33.0 pg/mm2, ka 475344.334 M-1s-1, kd 1.334 1/s",5.55
same,pKD,"Immobilization level 12000.0 pg/mm2, Rmax 41.0 pg/mm2, ka 216924.489 M-1s-1, kd 0.865 1/s",5.4
same,pKD,"Immobilization level 13000.0 pg/mm2, Rmax 42.0 pg/mm2, ka 331181.332 M-1s-1, kd 1.11 1/s",5.47
